Several values for one entry are separate records, joined by “and”; a condition that tells them apart may be missing. Equal values may be shown once. Results filed as inconclusive are left out. Activity calls are given as the source filed them. Unless noted, the call rests on the fitted dose curve; in most records, active means well fitted curve in the direction sought with a large enough effect; inconclusive means small, poorly fitted or top-dose-only effect, or another doubt; inactive means no such curve, though single readings can be large; an effect the other way counts as inactive or inconclusive.
How the values were obtained:
[1] = target: Cytochrome P450 1A2 (Homo sapiens) (UniProt P05177); experiment: p450-cyp1a2 (AID 410; calls by dose curve; further: potency means the concentration at half of the fitted maximal effect;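 on activity change, negative = inhibition: -100% = full effect of reference inhibitor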)
Sequence of Cytochrome P450 1A2 (Homo sapiens) (P05177 whole entry, looked up): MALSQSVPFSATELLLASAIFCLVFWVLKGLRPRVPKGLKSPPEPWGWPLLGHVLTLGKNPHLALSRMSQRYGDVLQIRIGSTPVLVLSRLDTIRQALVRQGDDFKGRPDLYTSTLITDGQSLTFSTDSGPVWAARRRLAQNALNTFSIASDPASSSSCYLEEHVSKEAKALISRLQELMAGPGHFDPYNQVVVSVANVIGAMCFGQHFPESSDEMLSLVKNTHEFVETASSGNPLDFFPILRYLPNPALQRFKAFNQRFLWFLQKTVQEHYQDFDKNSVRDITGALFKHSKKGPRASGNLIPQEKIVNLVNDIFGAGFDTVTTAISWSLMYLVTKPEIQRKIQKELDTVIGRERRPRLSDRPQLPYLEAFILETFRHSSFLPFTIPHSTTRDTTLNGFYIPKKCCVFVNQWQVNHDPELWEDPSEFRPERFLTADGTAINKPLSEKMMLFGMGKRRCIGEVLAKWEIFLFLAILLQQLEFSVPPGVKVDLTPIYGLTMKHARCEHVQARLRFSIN
Method in brief: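 Luminescent readout of luciferin formed from Luciferin-ME by human CYP1A2; data normalized against complete inhibition by 57 uM furafylline. Enzyme 20nM, substrate 100uM at Km, 100mM KPO4 buffer, 60 min reaction at room temperature.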

[2] = target: Glucocorticoid receptor (Homo sapiens) (UniProt P04150); experiment: GR-GFP Redistribution (AID 450;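 active means compounds whose dose series gives a full or clear partial fitted curve of increased nuclear translocation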; further: potency means the concentration at half of the fitted maximal effect); conditions: U2OS GR-GFP nuclear translocation, laser cytometry, 2 h
Sequence of Glucocorticoid receptor (Homo sapiens) (P04150 whole entry, looked up, the tested form may be a part): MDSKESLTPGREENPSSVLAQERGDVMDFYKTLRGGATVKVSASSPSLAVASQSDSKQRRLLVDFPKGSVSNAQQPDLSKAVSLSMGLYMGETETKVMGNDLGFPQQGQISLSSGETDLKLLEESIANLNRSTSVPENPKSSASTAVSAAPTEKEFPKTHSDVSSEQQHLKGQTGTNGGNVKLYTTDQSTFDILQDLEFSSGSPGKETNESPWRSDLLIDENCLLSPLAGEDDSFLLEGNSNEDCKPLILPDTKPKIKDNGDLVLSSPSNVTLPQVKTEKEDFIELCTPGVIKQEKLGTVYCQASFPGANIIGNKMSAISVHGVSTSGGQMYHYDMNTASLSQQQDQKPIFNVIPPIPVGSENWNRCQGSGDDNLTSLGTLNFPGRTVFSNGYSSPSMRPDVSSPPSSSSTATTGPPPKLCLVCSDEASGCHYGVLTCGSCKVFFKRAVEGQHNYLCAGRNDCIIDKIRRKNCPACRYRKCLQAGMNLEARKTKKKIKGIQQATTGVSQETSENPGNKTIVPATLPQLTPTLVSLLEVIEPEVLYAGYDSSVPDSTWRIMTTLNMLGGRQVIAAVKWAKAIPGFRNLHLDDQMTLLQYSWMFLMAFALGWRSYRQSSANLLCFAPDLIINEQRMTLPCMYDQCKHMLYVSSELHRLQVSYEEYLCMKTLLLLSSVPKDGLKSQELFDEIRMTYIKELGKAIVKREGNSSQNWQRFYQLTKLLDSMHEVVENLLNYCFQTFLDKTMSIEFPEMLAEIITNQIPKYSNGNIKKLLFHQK

[3] = target: Glucocorticoid receptor (Homo sapiens) (UniProt P04150); experiment: GR-EFC Redistribution (AID 451; calls by dose curve; further: potency means the concentration at half of the fitted maximal effect); conditions: CHO-K1 GR-EFC translocation, beta-gal luminescence, 2 h
Method in brief: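 Translocation of GR-ED fusion to nuclear EA restores b-gal, read by luminescence after 1 h room-temperature detection. Engineered CHO-K1 biosensor cells, 1,000/well, exposed 2 h at 37 C to titrations up to 46 uM final.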

[4] = qHTS Assay for Lipid Storage Modulators (AID 1519; calls by dose curve; on activity change, negative = inhibition: on the % scale 0 is the no-effect control and ±100 the full control effect); conditions: Drosophila S3 cells, BODIPY lipid droplet/cell ratio, laser cytometry, cells loaded with oleic acid
Method in brief: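 Cells seeded at 5,000 per well were treated with compounds over a concentration series and loaded with oleic acid (400 uM, as added). Lipid droplet fluorescence (488 nm excitation, 500-530 nm channel) was read by laser-scanning cytometry and normalized to 20 uM Triacsin C.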

[5] = target: Ubiquitin carboxyl-terminal hydrolase 1 (Homo sapiens) (UniProt O94782); experiment: Inhibitors of USP1/UAF1: Pilot qHTS (AID 504865); further: potency means the concentration at half of the fitted maximal effect; nearly all actives have a fitted effect of over 35% in size
Sequence of Ubiquitin carboxyl-terminal hydrolase 1 (Homo sapiens) (O94782 whole entry, looked up): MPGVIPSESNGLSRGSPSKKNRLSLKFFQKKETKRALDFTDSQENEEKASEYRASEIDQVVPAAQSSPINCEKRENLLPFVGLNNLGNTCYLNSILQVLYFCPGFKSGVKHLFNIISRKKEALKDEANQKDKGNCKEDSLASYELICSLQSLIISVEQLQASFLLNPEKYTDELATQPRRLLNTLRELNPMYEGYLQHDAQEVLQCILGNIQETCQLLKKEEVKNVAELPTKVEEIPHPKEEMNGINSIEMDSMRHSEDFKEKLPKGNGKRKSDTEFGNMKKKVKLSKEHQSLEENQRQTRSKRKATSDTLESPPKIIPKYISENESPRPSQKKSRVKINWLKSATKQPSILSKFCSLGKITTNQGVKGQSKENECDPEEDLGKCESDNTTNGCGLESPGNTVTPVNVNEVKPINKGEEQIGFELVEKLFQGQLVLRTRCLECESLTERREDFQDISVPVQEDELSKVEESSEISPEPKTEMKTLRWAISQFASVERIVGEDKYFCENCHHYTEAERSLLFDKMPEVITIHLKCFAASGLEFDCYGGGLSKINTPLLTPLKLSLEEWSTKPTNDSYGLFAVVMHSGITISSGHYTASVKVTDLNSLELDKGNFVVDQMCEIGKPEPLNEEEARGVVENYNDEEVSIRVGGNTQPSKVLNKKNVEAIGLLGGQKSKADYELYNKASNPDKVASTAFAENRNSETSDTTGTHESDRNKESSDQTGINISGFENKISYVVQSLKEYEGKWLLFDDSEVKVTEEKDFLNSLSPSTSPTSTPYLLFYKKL
Method in brief: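 Enzyme-free wells gave the negative control, while test wells held 1nM USP1/UAF1 preincubated with compound for 15 min at room temperature. Ub-Rho at 150nM final started the reaction, and fluorescence at 480/540 nm was recorded kinetically.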

[6] = target: DNA dC->dU-editing enzyme APOBEC-3G (Homo sapiens) (UniProt Q9HC16); experiment: qHTS for inhibitors of Vif-A3G interactions: Validation (AID 588379); further: 0% is about no effect
Sequence of DNA dC->dU-editing enzyme APOBEC-3G (Homo sapiens) (Q9HC16 whole entry, looked up): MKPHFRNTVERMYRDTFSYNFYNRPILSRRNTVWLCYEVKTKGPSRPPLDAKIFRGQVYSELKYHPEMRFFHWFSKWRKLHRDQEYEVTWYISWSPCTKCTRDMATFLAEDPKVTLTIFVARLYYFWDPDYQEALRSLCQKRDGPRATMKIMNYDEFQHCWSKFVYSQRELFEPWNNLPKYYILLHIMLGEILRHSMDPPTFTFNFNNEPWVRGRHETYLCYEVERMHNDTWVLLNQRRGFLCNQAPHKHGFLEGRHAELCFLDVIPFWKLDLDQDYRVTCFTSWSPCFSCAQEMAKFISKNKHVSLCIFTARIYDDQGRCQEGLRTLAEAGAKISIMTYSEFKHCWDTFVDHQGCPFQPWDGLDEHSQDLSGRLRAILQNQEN
Method in brief: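 HeLa cells stably expressing Vif and A3G-eYFP, 700 cells/well, incubated overnight at 37 deg C, then exposed to compound overnight at 37 deg C. Inhibition of Vif-mediated degradation read as increased yellow fluorescence (Ex 488/Em 500-530) by laser-scanning cytometry.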

[7] = Confirmatory screen GU Rhodamine qHTS for Zika virus inhibitors qHTS (AID 1347157); further: nearly all actives have a fitted effect of over 70% in size; further: potency means the concentration at half of the fitted maximal effect;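 on activity change, negative = inhibition: plate controls were no-inhibitor wells for no effect and no-enzyme wells for full effect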
Method in brief: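 A qHTS format was used, with compound concentrations ranging up to 114 microM. Each compound was preincubated with 25 nM NS2B-NS3 protease, and the substrate was then added at 1.5 microM. Curves were fitted with a 4-parameter Hill model.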

[8] = Confirmatory screen NINDS Rhodamine qHTS for Zika virus inhibitors (AID 1347161); further: nearly all actives have a fitted effect of over 60% in size; further: potency means the concentration at half of the fitted maximal effect;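 on activity change, negative = inhibition: purified Zika NS2B-NS3 protease with linked NS2B cofactor domain and Rhodamine110 peptide substrate; plate controls were no-inhibitor control for no effect and no-enzyme control for full effect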
Method in brief: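 Each compound, titrated, sat 15 min with 25 nM linked protease before 1.5 microM Rhodamine110 substrate went in. Fluorescence gain over the next 15 min, in pH 8.0 Tris with Tween 20, gave Hill-fitted curves.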

[9] = tested on: Zika virus NS2B-NS3 protease (linked); experiment: 384 well plate NINDS AMC confirmatory qHTS for Zika virus inhibitors (AID 1347163); further: potency means the concentration at half of the fitted maximal effect; nearly all actives have a fitted effect of over 50% in size
Method in brief: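 Linked NS2B-NS3 protease (final 5 nM, 30 nM or 60 nM) was preincubated with compounds (final up to 1 mM) for ~15 minutes. Ac-VKTGKR-AMC substrate (final 30 microM) then reacted for 25 minutes at room temperature in the dark. Fluorescence (ex 355/em 460 nm) was normalized to no-enzyme and no-inhibitor controls.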

[10] = tested on: Zika virus NS2B-NS3 protease (linked construct); experiment: 384 well plate NINDS Rhodamine confirmatory qHTS for Zika virus inhibitors (AID 1347164); further: potency means the concentration at half of the fitted maximal effect; nearly all actives have a fitted effect of over 65% in size
Method in brief: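 Cleavage of Ac-LKRR-Rhodamine 110 (10 microM final) by linked protease (final 5, 30 or 60 nM) was followed as fluorescence at 485/538 nm after 25 min, room temperature, dark. Compounds preincubated ~15 min.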

[11] = Tertiary RLuc qRT-PCR qHTS assay for Zika virus inhibitors (AID 1347169); further: top concentration of the series differs between compounds; on the % scale 0 is the no-effect control and ±100 the full control effect; nearly all actives have a fitted effect of over 55% in size
Method in brief: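 Inhibition of ZIKV-RLuc replication in Vero cells, read as Renilla luminescence 1-1.5 hrs after live-cell substrate addition, following 48-72 hrs infection at MOI 1-2 in presence of compound.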

[12] = ZIKV-mCherry secondary qHTS for Zika virus inhibitors (AID 1347158); further: top concentration of the series differs between compounds
Method in brief: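 Vero, 5,000 cells/well, o/n 37 °C; cpd pin-transferred in DMSO; ZIKV-mCherry MOI 1, 48-72 h 37 °C; 32% PFA stock fix, Hoechst; imaged 10x DAPI/mCherry; mCherry+ threshold 450 RFU; % infection.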

[13] = target: Lysosomal acid glucosylceramidase (Homo sapiens) (UniProt P04062); experiment: Glucocerebrosidase-p2 (AID 348; in the data active means potency below about 10 µM; further: potency means the concentration at half of the fitted maximal effect); conditions: purified GBA, blue fluorogenic substrate, 40 min
Sequence of Lysosomal acid glucosylceramidase (Homo sapiens) (P04062 whole entry, looked up): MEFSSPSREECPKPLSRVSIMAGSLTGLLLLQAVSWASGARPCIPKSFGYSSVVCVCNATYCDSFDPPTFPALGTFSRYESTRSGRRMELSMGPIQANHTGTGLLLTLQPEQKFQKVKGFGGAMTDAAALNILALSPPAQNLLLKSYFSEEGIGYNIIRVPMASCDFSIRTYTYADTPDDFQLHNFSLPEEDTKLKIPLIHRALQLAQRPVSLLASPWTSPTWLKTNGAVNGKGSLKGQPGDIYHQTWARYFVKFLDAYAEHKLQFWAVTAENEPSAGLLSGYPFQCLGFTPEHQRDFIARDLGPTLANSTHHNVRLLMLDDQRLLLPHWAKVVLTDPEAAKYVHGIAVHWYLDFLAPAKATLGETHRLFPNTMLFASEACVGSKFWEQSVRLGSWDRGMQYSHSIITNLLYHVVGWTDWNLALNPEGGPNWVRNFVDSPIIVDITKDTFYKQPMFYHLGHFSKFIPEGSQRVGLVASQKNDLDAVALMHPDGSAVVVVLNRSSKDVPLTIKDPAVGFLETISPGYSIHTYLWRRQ
Method in brief: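 Compounds titrated from 0.6 nM upwards against 0.2 nM enzyme in pH 5.9 citric acid/KH2PO4, taurocholate, tween-20; blue fluorogenic substrate 80 uM, 40 min room temperature, stopped and read Ex 365/Em 440 for AC50.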

[14] = AP1 Signaling Pathway (AID 357; active means well fitted curve in either direction with a large enough effect, not every such curve was filed as active;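 further: ME-180 reporter cells stimulated with EGF at its EC50 level; on the % scale 0 is the no-effect control and ±100 the full control effect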); conditions: ME-180 (cervical carcinoma) AP-1-bla reporter, EGF-induced, beta-lactamase ratio, 5 h; at 7.69 µM (top of the series)
Method in brief: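 Beta-lactamase reporter under AP-1 response element, ME-180 background. Stimulus: EC50 EGF. Compound exposure 5 h, 37 °C. Detection: CCF4, 2.5 h RT, 460/530 nm. Values: AC50 from titration.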

[15] = NFAT Signaling Pathway (AID 444; active means well fitted curve in either direction with a large enough effect, not every such curve was filed as active;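 further: carbachol stimulus at about its EC50 of 1 µM final; on the % scale 0 is the no-effect control and ±100 the full control effect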); conditions: Jurkat NFAT-bla M1, carbachol, beta-lactamase ratio, 5 h; at 7.69 µM (top of the series)
Method in brief: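 Read-out: CCF4 FRET ratio (460 nm/530 nm) after 1 h RT dye loading, used for %activity and AC50 from titration series. Cells: Jurkat NFAT-β-lactamase/M1 line, treated with compound plus 1 uM carbachol for 5 h, 37 °C.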

[16] = target: Cytochrome P450 3A4 (Homo sapiens) (UniProt P08684); experiment: qHTS Assay for Activators of Cytochrome P450 3A4 (AID 885); further: nearly all actives have a fitted effect of over 65% in size
Sequence of Cytochrome P450 3A4 (Homo sapiens) (P08684 whole entry, looked up): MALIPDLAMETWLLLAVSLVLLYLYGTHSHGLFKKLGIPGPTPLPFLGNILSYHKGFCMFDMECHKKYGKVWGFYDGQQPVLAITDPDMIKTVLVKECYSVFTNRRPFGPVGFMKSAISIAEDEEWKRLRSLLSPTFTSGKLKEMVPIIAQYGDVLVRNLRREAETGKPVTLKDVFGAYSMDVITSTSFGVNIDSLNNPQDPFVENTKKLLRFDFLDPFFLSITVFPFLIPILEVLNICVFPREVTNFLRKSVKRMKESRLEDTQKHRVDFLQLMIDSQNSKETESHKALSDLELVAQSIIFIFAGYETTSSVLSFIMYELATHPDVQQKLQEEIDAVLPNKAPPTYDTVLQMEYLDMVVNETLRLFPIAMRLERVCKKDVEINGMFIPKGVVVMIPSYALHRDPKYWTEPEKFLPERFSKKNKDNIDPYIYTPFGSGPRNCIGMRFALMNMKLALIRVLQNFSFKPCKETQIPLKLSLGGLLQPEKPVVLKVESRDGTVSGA
Method in brief: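 Signal was normalized against complete inhibition by 57 uM ketoconazole. The reaction used 20nM CYP3A4 with 25uM Luciferin-PPXE, 10-min compound preincubation and a 60-min NADPH-supported step at RT.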

O=C(Nc1ccc(C(=O)Nc2ccc(C(=O)Nc3ccc(S(=O)(=O)O)c4cc(S(=O)(=O)O)cc(S(=O)(=O)O)c34)cc2)cc1)Nc1ccc(C(=O)Nc2ccc(C(=O)Nc3ccc(S(=O)(=O)O)c4cc(S(=O)(=O)O)cc(S(=O)(=O)O)c34)cc2)cc1
Potency [1]: 31.6 µM (active)
Potency [2]: > 46 µM (inactive)
Potency [3]: > 46 µM (inactive)
activity change, negative = inhibition ([4]; at 57.5 µM (top of the series)): 5.27% (inactive)
max response ([4]; measured here: cell count channel max response): -4.46%
max response ([4]; measured here: lipid channel max response): 0.0462%
Potency [5]: 39.8 µM (active)
Potency [6]: inactive
Potency [7]: 2 µM (active)
Potency [8]: 2.24 µM (active) and 1.26 µM (active)
Potency [9]: 39.8 µM (active)
Potency [10]: 2.51 µM (active)
Potency [11]: inactive

CCCCc1nn2c(=O)cc(COC(=O)c3ccc(NC(=O)c4cccs4)cc3)nc2s1
Potency [7]: inactive
Potency [8]: inactive
Potency [11]: inactive

CC(=O)Nc1ccc(S(=O)(=O)O)c2cc(S(=O)(=O)O)c(N=Nc3ccc(N=Nc4ccc(S(=O)(=O)O)cc4)c4ccc(S(=O)(=O)O)cc34)c(O)c12
Potency [7]: 6.31 µM (active)
Potency [8]: 2.51 µM (active)
Potency [9]: 22.4 µM (active)
Potency [10]: 3.98 µM (active)
Potency [11]: inactive

O=C(Nc1ccc(C(=O)OCc2cc(=O)n3nc(C4CC4)sc3n2)cc1)c1ccc(F)cc1
Potency [7]: inactive
Potency [8]: inactive
Potency [11]: inactive

CCN(Cc1cccc(S(=O)(=O)O)c1)c1ccc(C(=C2C=CC(=[N+](CC)Cc3cccc(S(=O)(=O)O)c3)C=C2)c2ccc(O)cc2S(=O)(=O)O)cc1
Potency [7]: 4.47 µM (active)
Potency [12]: inactive
Potency [8]: 3.55 µM (active)
Potency [9]: 63.1 µM (active)

CC(C)(C)c1ccc(S(=O)(=O)c2cnc(SCC(=O)Nc3ccc4c(c3)OCCO4)[nH]c2=O)cc1
Potency [7]: 7.08 µM (active)
Potency [12]: inactive
Potency [8]: 6.31 µM (active)
Potency [9]: 316 µM (active)
Potency [10]: 31.6 µM (active)
Potency [11]: inactive

COC(=O)c1ccc([C@H]2Nc3ccc(S(=O)(=O)Nc4cccc(C)c4)cc3[C@H]3C=CC[C@H]32)cc1
Potency [7]: 25.1 µM (active)
Potency [12]: inactive
Potency [8]: 25.1 µM (active)
Potency [9]: 141 µM (active)
Potency [10]: 158 µM (active)
Potency [11]: inactive

O=C(O)c1c(Br)c(Br)c(Br)c(Br)c1C1c2ccc(O)cc2Oc2cc(O)ccc21
Potency [13]: 7.36 µM (active)
activity change, negative = inhibition [14]: -20.1% (inactive)
activity change, negative = inhibition [1]: -6.8% [at 2.29 µM] (inactive)
activity change, negative = inhibition [15]: -6.47% (inactive)
Potency [2]: > 46 µM (inactive)
activity change, positive = activation [16]: -36% [at 11.4 µM] (inactive)
Potency [7]: 12.6 µM (active)
Potency [12]: inactive
Potency [8]: 0.891 µM (active)
Potency [9]: 14.1 µM (active)
